High-throughput results deposited in PubChem by National Center for Advancing Translational Sciences (NCATS).
This is a sample that favours compounds with a hit; in the whole collection about 2.8% have one here.
WRN inhibitor = blocks human WRN helicase; Q14191; WRN helicase unwinding, fluorescent forked duplex, kinetic; Potency, µM (top dose mostly 114 µM), for the others: top-dose activity change, negative = inhibition, hits mostly inhibitors; hit rate 0.46% among 360,000; also: potency is read from the fitted curve at half-maximal effect; % is scaled to controls: 0 for no effect and ±100 for the full control effect; nearly all actives have a fitted effect of over 55% in size
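Kinetic fluorescence helicase assay: unwinding of a quenched forked DNA duplex (100 nM final) with 2 mM ATP final raises red fluorescence (525/598 nm). Compounds sat 15 min at room temperature with 20 nM WRN beforehand.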
Pol eta inh-1 = blocks human DNA polymerase eta activity; Q9Y253; recombinant Pol eta, fluorescent DNA replication assay; Potency, µM (series often up to 114 µM), for inactives: at the top dose activity change, negative = inhibition, usual class: inhibitors; hit rate 1.2% among 390,000; also: potency is read from the fitted curve at half-maximal effect; % is scaled to controls: 0 for no effect and ±100 for the full control effect
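Pol eta (10 nM) was preincubated with compounds for 15 min at room temperature, after which fluorescent replication substrate (50 nM final) was added to start the reaction. Fluorescence was read kinetically at 0 and 10 min.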
POLB inh = inhibitors of human DNA polymerase beta | Potency, µM (titrated, usually from 114 µM), without a hit: at the top dose activity change, negative = inhibition, actives largely listed as inhibitors | P06746 | Pol beta primer extension/strand displacement, fluorescence kinetic | hit rate 1.3% among 340,000; also: potency is read from the fitted curve at half-maximal effect; % is scaled to controls: 0 for no effect and ±100 for the full control effect
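Homogeneous kinetic assay of primer extension and strand displacement by 10 nM Pol beta, preincubated 15 min at room temperature with compound before 50 nM substrate (final) was added. Read at 0 and 10 min; four-parameter Hill fit.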
Pol kappa inh-1 = blocks human DNA polymerase kappa activity; Q9UBT6; purified Pol kappa, fluorescent DNA synthesis assay, 10 min; Potency, µM (series often up to 107 µM), for the others: at the highest dose activity, negative = inhibition, hits mostly inhibitors; hit rate 0.53% among 400,000; also: potency is read from the fitted curve at half-maximal effect; % is scaled to controls: 0 for no effect and ±100 for the full control effect
Target sequence (Q9UBT6 whole entry, looked up): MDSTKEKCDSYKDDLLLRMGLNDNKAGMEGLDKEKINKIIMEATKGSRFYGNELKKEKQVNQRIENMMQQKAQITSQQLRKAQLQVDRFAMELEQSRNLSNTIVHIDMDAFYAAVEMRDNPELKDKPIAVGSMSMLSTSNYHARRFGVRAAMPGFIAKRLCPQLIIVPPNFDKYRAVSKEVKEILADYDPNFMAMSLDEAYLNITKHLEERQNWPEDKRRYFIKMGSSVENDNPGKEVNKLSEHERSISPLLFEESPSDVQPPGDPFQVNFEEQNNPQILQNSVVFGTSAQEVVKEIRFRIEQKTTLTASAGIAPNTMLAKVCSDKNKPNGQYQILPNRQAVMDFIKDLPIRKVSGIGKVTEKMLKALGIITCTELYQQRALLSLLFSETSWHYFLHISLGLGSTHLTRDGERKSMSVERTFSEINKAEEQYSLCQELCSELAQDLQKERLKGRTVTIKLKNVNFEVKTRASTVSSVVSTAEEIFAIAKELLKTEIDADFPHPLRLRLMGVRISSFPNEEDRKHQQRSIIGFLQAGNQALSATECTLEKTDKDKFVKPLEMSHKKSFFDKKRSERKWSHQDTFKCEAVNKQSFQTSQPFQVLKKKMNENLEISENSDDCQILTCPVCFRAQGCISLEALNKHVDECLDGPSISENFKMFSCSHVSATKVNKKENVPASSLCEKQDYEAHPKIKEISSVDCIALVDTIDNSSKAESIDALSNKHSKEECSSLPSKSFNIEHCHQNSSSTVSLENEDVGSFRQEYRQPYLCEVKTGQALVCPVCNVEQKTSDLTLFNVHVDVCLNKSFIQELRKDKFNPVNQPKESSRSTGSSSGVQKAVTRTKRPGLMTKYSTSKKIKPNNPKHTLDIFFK
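10 nM Pol kappa was preincubated with compounds for 15 min at room temperature. Reaction started with 50 nM (final) substrate. Fluorescence read kinetically at 0 and 10 min.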
Pol iota inh = blocks human DNA polymerase iota activity; Q9UNA4; AID 588590; Pol iota fluorescent replication assay, 10 min; Potency, µM (series often up to 115 µM), inactives show at the top dose activity, negative = inhibition, usual class: inhibitors; hit rate 1% among 390,000; also: potency is read from the fitted curve at half-maximal effect
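Fluorescent replication assay read twice, at 0 min and 10 min after adding 50 nM (final) substrate. Enzyme (10 nM) and compounds were first incubated 15 min at room temperature; enzyme-free buffer wells were negative controls.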
PI5P4K alpha inh = PI5P4K alpha (human) kinase inhibition. P48426. PI5P4Kalpha enzyme, ADP-Glo luminescence, 60 min; hits give low values. max response, %. hit rate 1.2% among 330,000. AID 652105; active = max response of -50% or lower; inconclusive = between -30% and -50%; inactive = -30% or higher; also: value at the top dose of about 77 µM; % is scaled to controls: 0 for no effect and ±100 for the full control effect
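ADP-Glo luminescence end-point read after a 60 min room-temperature kinase reaction of PI5P4Kalpha plus substrate, initiated with ATP at 5 microM final. Buffer: 0.038 M HEPES pH 7.4, EGTA, 0.1% CHAPS, 5% DMSO.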
Pol kappa inh-2 = confirmation of human DNA polymerase kappa inhibitors | purified Pol-kappa, fluorescent strand-displacement substrate | hit rate 76% among 920 | shares compounds with Pol eta inh-1 | Potency, µM, actives largely listed as inhibitors | AID 720501; also: potency is read from the fitted curve at half-maximal effect
Pol eta inh-2 = Pol eta (human) inhibition, cherry-pick confirmation; shares compounds with Pol eta inh-1; Pol eta primer extension, TAMRA/BHQ fluorescence, 10 min; Potency, µM, usual class: inhibitors; hit rate 64% among 2,600; also: potency is read from the fitted curve at half-maximal effect
* = called active by the depositor; ? = inconclusive; · = no result shown; [ ] = dose if it differs, or a comment. Unless noted, calls follow the shape of the dose curve; as a rule, active = well fitted curve in the direction sought with a large enough effect; inconclusive = small, poorly fitted or top-dose-only effect, or another doubt; inactive = no such curve, though single readings can be large; an effect the other way counts as inactive or inconclusive.

SMILES | WRN inhibitor | Pol eta inh-1 | POLB inh | Pol kappa inh-1 | Pol iota inh | PI5P4K alpha inh | Pol eta inh-2 | others
COc1cc2c(cc1OC)CN(C(=O)/C=C/c1cccc([N+](=O)[O-])c1)CC2 | -5% | -24% | 0% | -9% | 60% | -2 | ·
COc1ccc(C(=O)N(C)Cc2ccc(C)o2)cc1OC1CCN(C(C)=O)CC1 | -6% | 3% | 48% | 1% | 8% | 0 | ·
COC(=O)c1ccccc1NC(=O)COC(=O)/C=C/c1ccco1 | -4% | -3% | ? | 3% | 29% | -1 | ·
Cc1ccn2cc(-c3ccc(O)c(O)c3)nc2c1 | 45µM* | 22µM* | 10µM* | 20µM* | 14µM* | -29 | ?
Cc1ccc(CNC(=O)c2ccc(CNS(=O)(=O)c3ccc4c(c3)C(C)(C)C(=O)N4C)cc2)o1 | -4% | -18% | 54% | -17% | ? | -2 | ·
COc1ccc(OCC(=O)NCCCCCCNC(=O)COc2ccc(OC)cc2)cc1 | -5% | 9% | -26% | -7% | -20% | 1 | ·
COc1cc2c(cc1OC)-c1cc(Nc3ccc(C(=O)O)cc3)nc(=O)n1CC2 | ? | 35µM* | ? | -27% | ? | -22 | ?
CC(C(=O)N(C)C1CCS(=O)(=O)C1)N1C(=O)/C(=C/c2ccco2)SC1=S (stereo not drawn) | -26% | 22µM* | ? | ? | 32µM* | -15 | 76*
Cc1c(N=C2C=C(Br)C(=O)C(Br)=C2)c(=O)n(-c2ccccc2)n1C | -1%[11.6 µM] | ? | 40µM* | 79µM* | 4µM* | -78* | 60*
C=Cc1ccc(CSc2nc(-c3ccc(C)cc3)nc3c2Cc2c(CO)cnc(C)c2O3)cc1 | · | -17% | 3% | -10% | 29% | · | ·
O=c1cc(-c2ccccc2)oc2cc(O)cc(O)c12 | 6% | 9% | · | -5% | 14% | -23 | ·
COc1cc(/C=C2/C(C)=C(C#N)c3nc(N)c(C#N)c(C)c32)ccc1OCC(=O)O | ? | 18µM* | ? | 89µM* | ? | -15 | 30*
c1cc(N2CCCCC2)nc(N2CCCCC2)n1 | 7% | -12% | · | -8% | 41% | 1 | ·
CCOc1cc(/C=C(/C#N)c2nc3ccccc3[nH]2)ccc1OCc1ccc(C(=O)O)o1 | ? | 7.9µM* | 40µM* | ? | -21% | -7 | 30* | Pol kappa inh-2=34*
COc1cc(OC)c(C2CC(=O)N3CN(c4ccccc4)CSC3=C2C#N)cc1OC (stereo not drawn) | -35% | 0% | 3% | -7% | 17% | · | ·
CC(C)c1ccc(NS(=O)(=O)c2ccc3[nH]cc(C(=O)N4CCCC4)c(=O)c3c2)cc1 | · | ? | ? | ? | 79µM* | · | 43*
Cc1cc(O)c(CN(C)C)c2c1C(=O)/C(=C/c1ccco1)O2 | -10%[11.6 µM] | 11µM* | -7% | -94% | ? | -23 | 54* | Pol kappa inh-2=34*
CC(=O)Nc1ccn(C2OC(C(COC(C)=O)NC(=O)C(CCCCNC(=O)OCc3ccccc3)NC(=O)OC(C)(C)C)C(OC(C)=O)C2OC(C)=O)c(=O)n1 (stereo not drawn) | · | · | · | -14% | 3% | · | ·
O=C(Nc1ccc2nc3n(c(=O)c2c1)CCCCC3)c1c(F)ccc([N+](=O)[O-])c1F | -27%[11.6 µM] | 16µM* | 15% | 8% | ? | -7 | 48*
Oc1ccc2ccccc2c1N=Nc1ccccc1F | 4% | -11% | -22% | -6% | 13% | 17 | ·
Cc1cc(Nc2cc(F)ccc2C)nc(-n2nc(C)cc2C)n1 | · | -19% | 39% | -15%[60.1 µM] | 3% | · | ·
O=C(O)/C=C/c1ccc(S(=O)(=O)Nc2ccc3[nH]c(=O)[nH]c3c2)cc1 | ? | 25µM* | -1% | -21% | ? | ? | ?
CCCCCC(=O)N(c1ccc(OCC)cc1)S(=O)(=O)c1ccc2c(c1)n(C)c(=O)n2C | · | · | 2% | 2% | 16% | · | ·
COc1cc(Br)c(C(=O)c2nccc3cc(OC)c(OC)cc23)cc1OC | -12%[11.6 µM] | 79µM* | -2% | 9% | 1.8µM* | -7 | ?
Cc1cc(C)cc(Nc2nc3ccccc3nc2-n2nc(C)cc2C)c1 | · | -12% | 45% | -3% | -1% | · | ·
SMILES | WRN inhibitor | Pol eta inh-1 | POLB inh | Pol kappa inh-1 | Pol iota inh | PI5P4K alpha inh | Pol eta inh-2 | others
O=C1c2cc(CO)cc(O)c2C(=O)c2c(O[C@@H]3OC(CO)[C@@H](O)[C@@H](O)[C@@H]3O)cccc21 (stereo partly drawn) | -11% | 4% | · | -6% | -17% | -11 | ·
C/C(=N\Nc1ccc(C(=O)O)cc1)c1ccc(Br)cc1 | -14% | 13µM* | 20µM* | ? | 40µM* | -3 | 27*
CC(C)CNS(=O)(=O)c1ccc(S(=O)(=O)N2CCN(C3CCCC3)CC2)cc1 | -3% | -18% | 15% | 5% | 122% | 1 | ·
O=C(/C=C/c1ccc([N+](=O)[O-])cc1)Nc1cccc(C(=O)Nc2ccccc2C(=O)O)c1 | 32µM* | 28µM* | ? | -15% | ? | -66* | 24*
CC1CCN(C(=O)COC(=O)c2ccc([N+](=O)[O-])o2)CC1 | -10%[11.6 µM] | 50µM* | · | -6% | 50µM* | 2 | ?
CCCc1cc(C(=O)OCC(=O)NCCc2ccccc2)sc1C | -3% | -1% | · | · | · | -14 | ·
COc1ccc(C2C=C(c3ccccc3)Nc3nc(NC(=O)/C=C/c4ccccc4OC)nn32)cc1 (stereo not drawn) | · | -5% | 5% | -25% | 18% | · | ·
CCOC(=O)C1=C(C)N(CCCC(=O)O)C(=O)NC1c1cccc(OC)c1 (stereo not drawn) | 5% | -3% | · | 5% | 26% | ? | ·
CC(=O)Oc1cccc(N2C(=O)c3ccc(C(=O)O)cc3C2=O)c1 | 6% | -9% | 16% | 6% | -14% | · | ·
COc1ccc(CNC(=O)CCS(=O)(=O)c2ccc(Br)cc2)cc1 | -5%[11.6 µM] | ? | -30% | ? | ? | -7 | 76*
Cc1ccc(CNC(=O)CSc2nc(=O)n3ccc(C)cc3n2)cc1 | -19% | 28µM* | · | · | · | ? | ?
O=C(COc1cc2oc(=O)cc(-c3ccccc3)c2cc1Cl)NC(Cc1c[nH]c2ccc(O)cc12)C(=O)O (stereo not drawn) | -8% | 50µM* | ? | -5% | ? | -1 | ?
